Our source for the inhibition values is ChEMBL document CHEMBL4808148, “HDAC6 screening dataset using tau-based substrate in an enzymatic assay yields selective inhibitors and activators” (2021).

Molecules are shown by their SMILES. Several values for one entry are separate records, joined by “and”; a condition that tells them apart may be missing. Equal entries are not always repeated. Among all 5,600 compounds or so, about 390 (7%) showed an effect of 50% or more. Only a selection was taken, and strong results are over-represented in it overall.

The experiment concerns the target T1, Protein deacetylase HDAC6 (Homo sapiens) (UniProt Q9UBN7).
T1 sequence (whole entry): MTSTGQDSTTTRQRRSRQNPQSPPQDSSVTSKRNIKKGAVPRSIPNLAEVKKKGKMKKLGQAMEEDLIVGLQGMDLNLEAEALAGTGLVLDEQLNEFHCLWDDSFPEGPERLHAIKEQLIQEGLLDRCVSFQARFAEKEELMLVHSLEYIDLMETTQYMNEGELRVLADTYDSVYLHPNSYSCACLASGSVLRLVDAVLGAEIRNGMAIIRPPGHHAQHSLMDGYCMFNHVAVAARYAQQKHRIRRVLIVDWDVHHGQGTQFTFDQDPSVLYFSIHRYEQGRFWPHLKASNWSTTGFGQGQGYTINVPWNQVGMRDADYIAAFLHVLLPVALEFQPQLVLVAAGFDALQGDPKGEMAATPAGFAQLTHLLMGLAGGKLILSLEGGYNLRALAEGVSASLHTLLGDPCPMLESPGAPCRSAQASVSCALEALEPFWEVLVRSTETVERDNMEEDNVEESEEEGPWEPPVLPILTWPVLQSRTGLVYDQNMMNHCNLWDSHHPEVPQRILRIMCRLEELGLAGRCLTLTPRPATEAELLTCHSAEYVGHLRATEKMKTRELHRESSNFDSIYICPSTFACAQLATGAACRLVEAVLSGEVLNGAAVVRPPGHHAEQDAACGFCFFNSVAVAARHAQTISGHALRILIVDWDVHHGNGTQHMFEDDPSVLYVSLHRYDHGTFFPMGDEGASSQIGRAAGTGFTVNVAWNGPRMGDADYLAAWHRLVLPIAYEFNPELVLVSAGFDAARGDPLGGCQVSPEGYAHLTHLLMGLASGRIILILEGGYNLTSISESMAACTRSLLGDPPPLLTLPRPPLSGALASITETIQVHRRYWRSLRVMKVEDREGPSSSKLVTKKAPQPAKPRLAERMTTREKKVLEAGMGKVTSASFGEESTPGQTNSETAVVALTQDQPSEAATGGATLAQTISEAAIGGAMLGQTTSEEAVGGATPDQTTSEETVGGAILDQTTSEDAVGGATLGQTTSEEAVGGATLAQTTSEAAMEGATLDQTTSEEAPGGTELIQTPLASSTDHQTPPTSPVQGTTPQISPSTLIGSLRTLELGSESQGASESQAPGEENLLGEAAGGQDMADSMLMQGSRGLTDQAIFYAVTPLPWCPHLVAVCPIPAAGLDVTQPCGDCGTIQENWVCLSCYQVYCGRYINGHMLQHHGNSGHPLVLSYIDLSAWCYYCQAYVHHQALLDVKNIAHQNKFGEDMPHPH
The note with it: at 10 µM.
A word on the inhibition: it is the drop in the measured response relative to a control, in per cent. For the compound `O=c1oc2cc(O)ccc2s1`, the inhibition was determined as 15.3%.
Turning to `Nc1nc(N)nc(-c2cc(Cl)ccc2Cl)n1`, the inhibition turned out to be 17.2%.
As for `CC(C)Oc1ccc2c(=O)c(-c3ccccc3)coc2c1`, the inhibition came to 95.2%.
Take `Cn1ccnc1S`: the inhibition is -0.6%.
For the compound `CCCCC(=O)O[C@]1(C(=O)CO)CC[C@H]2[C@@H]3CCC4=CC(=O)CC[C@]4(C)[C@H]3[C@@H](O)C[C@@]21C`, the inhibition was determined as 55.9%.
On to `CC(=O)Oc1c(C)cc(OCC(O)CNC(C)C)c(C)c1C` (configuration not stated), for which the inhibition turned out to be 28.4%.
For the compound `COc1ccc(Cl)cc1NC(=O)Nc1cc(C)nc2ccccc12`, the inhibition came to 16.6%.
The same measure for `Oc1cccc(Nc2ncc(F)c(Nc3cccc(O)c3)n2)c1`: -0.51%; for `CCN(CC)CCCN(c1ccccc1)C1Cc2ccccc2C1`: 9.47%; for `C[C@@H]([C@@H](O)c1ccc(O)cc1)N1CCC(O)(c2ccccc2)CC1`: 14.2%.
On to `Clc1cccc(-n2nnnc2NCc2ccccc2Oc2ccccn2)c1Cl`, for which the inhibition was 0.62%.
In the case of `COc1ccc(-c2sc(NC(=O)C(C)(C)C)nc2C)cc1S(=O)(=O)Nc1ccc(O)cc1` it was -1.39%.
On to `CC1=C(/C=C/C(C)=C/C=C/C(C)=C/C=C/C=C(C)/C=C/C=C(C)/C=C/C2=C(C)C(=O)[C@@H](O)CC2(C)C)C(C)(C)C[C@H](O)C1=O`, for which the inhibition is 10.4%.
For the compound `CCN(CC)CCNC(=O)c1c(C)[nH]c(/C=C2\C(=O)Nc3ccc(F)cc32)c1C`, the inhibition came out at 16.3%.
Turning to `COC(=O)c1ccccc1-c1c2ccc(N)cc2[o+]c2cc(N)ccc12`, the inhibition is 2.6%.
`O=C(CCCc1ccc(-c2ccccc2F)cc1)Nc1ccc(O)cc1`: the inhibition came out at 24%.
In the case of `CC1(C)CNc2cc(NC(=O)c3cccnc3NCc3ccncc3)ccc21` it was 87.1%.
The same measure for `Oc1cc(O)c2cc(O)c(-c3cc(O)c(O)c(O)c3)[o+]c2c1`: 38.4%; for `N[C@H](CSC(c1ccccc1)(c1ccccc1)c1ccccc1)C(=O)O`: -3.09%.
On to `Cc1ccc(C(=O)Nc2cccc(C(F)(F)F)c2)cc1Nc1nc(-c2cccnc2)nc2c1cnn2C`, for which the inhibition was determined as 17.5%.
Regarding `Cc1ccc(C)c(OCCCC(C)(C)C(=O)O)c1`, the inhibition amounted to 7.2%.
On to `N#Cc1ccc(N(Cc2ccc(Br)cc2)n2cnnc2)cc1`, for which the inhibition stood at 7.87%.
Regarding `CCCC(=O)Nc1ccc(OCC(O)CNC(C)C)c(C(C)=O)c1` (configuration not stated), the inhibition was -5.99%.
On to `Cc1nc2c(OCc3ccccc3)cccn2c1CC#N`, for which the inhibition was found to be 76.9%.
Take `Nc1ncnc(Nc2ccc(Cl)cc2)n1`: the inhibition amounted to 74.5%.
Regarding `Cc1nc2ccc(Oc3ccc(F)cc3)cc2c(=O)n1C[C@H]1CCCN(C(C)C)C1`, the inhibition was 7.87%.
In the case of `Fc1ccc(-c2c3cccc(C(F)(F)F)c3nn2Cc2ccc(F)cc2Cl)cc1` it was 2.87%; in that of `CCC[C@@H](NC(=O)N1C(=O)C(CC)(CC)[C@@H]1Oc1ccc(C(=O)N2CCN(C)CC2)cc1)c1ccc2c(c1)OCO2`, 9.19%; in that of `CCCCCCCCCCCCCC[C@@H](O)[C@@H](O)[C@@H](N)CO`, 0.56%.
In the case of `CN[C@@H](C)[C@H]1[C@H](O)C[C@@]2(C)[C@@H]3CC[C@H]4C(C)(C)[C@@H](NC)CC[C@@]45C[C@@]35CC[C@]12C` it was -3.38%.
As for `FC(F)(F)c1cc(NC(=S)Nc2ccc(Br)cc2-c2nnn[nH]2)cc(C(F)(F)F)c1`, the inhibition was found to be 74.5%.
The same measure for `CC[N+](CC)(CC)CCOc1ccc(/C=C/c2ccccc2)cc1`: -4.16%.
Turning to `CN(C)C(=N)NCCC[C@H](N)C(=O)O`, the inhibition is 23.2%.
For the compound `C=C(C)[C@@H]1CC[C@]2(C(=O)O)CC[C@]3(C)[C@H](CC[C@@H]4[C@@]5(C)CC[C@H](OC(=O)CC(C)(C)C(=O)O)C(C)(C)[C@@H]5CC[C@]43C)[C@@H]12`, the inhibition was determined as 26.3%.
Consider `CC(C)OC(=O)c1cc2c(OCC(O)CNC(C)(C)C)cccc2[nH]1` (configuration not stated), for which the inhibition turned out to be 17%.
Consider `CN1CCc2cccc3c2[C@H]1Cc1ccc(O)c(O)c1-3`, for which the inhibition is -6.04%.
Consider `[O-][S+](c1ccccc1)c1ccc2nnnn2n1` (configuration not stated), for which the inhibition is -5.95%.
On to `Nc1nc(N)c(N=O)c(OCC2CCCCC2)n1`, for which the inhibition is 81.8%.
As to `O=C1OC2(c3cc(I)c(O)c(I)c3Oc3c2cc(I)c(O)c3I)c2c(Cl)c(Cl)c(Cl)c(Cl)c21`, the inhibition was 69.2% and 74.6%.
Consider `CNc1ncc2cc(-c3cc(NC(=O)NCCC(C)(C)C)c(F)cc3C)c(C)nc2n1`, for which the inhibition is 12.4%.
With `NC(=O)c1ccc([N+](=O)[O-])cc1Cl`, the inhibition was 8.11%.
Regarding `Cc1ccc(-c2ccc(C)cn2)nc1`, the inhibition came out at 100%.
Regarding `CC1(C)CC(=O)C(C2C3=C(CC(C)(C)CC3=O)Oc3ccccc32)C(=O)C1` (configuration not stated), the inhibition was -3.93%.
In the case of `CCN(CC)CCOC(=O)C1(c2ccc([N+](=O)[O-])cc2)CCCC1` it was 17.3%.
On to `Oc1ccnc2cc(Cl)ccc12`, for which the inhibition turned out to be 28.9%.
Regarding `CC(C)(CCCCCCCCCCC(C)(C)CC(=O)O)CC(=O)O`, the inhibition is -0.28%.
As for `CCN(CC)CC1CCN(c2ncc3ncnc(Nc4ccc(F)c(Cl)c4)c3n2)CC1`, the inhibition stood at 22.9%.
For `CNC(=O)c1ccc(C)c(-n2c(C)cc(OCc3ccc(F)cc3F)c(Br)c2=O)c1`, the inhibition is 72.6%.
As to `O=C(c1c2ccccc2cc2ccccc12)N1CCC(N2CCC[C@@H](C(=O)N3CCOCC3)C2)CC1`, the inhibition was 16%.
Regarding `COc1ccc(-c2coc3cc(O)ccc3c2=O)cc1`, the inhibition is 99.6%.
With `O=C(O)c1cccnc1Nc1cccc(C(F)(F)F)c1`, the inhibition amounted to 74.8%.
As for `CN(C)CC/C=C1/c2ccccc2COc2ccc(CC(=O)O)cc21`, the inhibition is 2.79%.
